3CLpro inhibitor – SARS-CoV 3CLpro protease inhibitors, primary screen, biochemical, quenched FRET; Replicase polyprotein 1ab (Severe acute respiratory syndrome coronavirus), P0C6X7; recombinant SARS-CoV 3CLpro, quenched FRET peptide cleavage; inhibition, % at 6 µM; hit rate 0.14% among 290,000; AID 1706, 2009; in the data active = inhibition above about 12%
GDH-TPI counter-1 – GDH-TPI coupling enzyme inhibitors, primary screen, artefact control for M. tuberculosis FBA inhibitor project, biochemical, absorbance, full deck. GDH-TPI coupled enzyme counterscreen, NADH absorbance. hit rate 1.2% among 360,000. AID 588335, 2011. inhibition, % at 4.8 µM; in the data active = inhibition above about 30%
PrPC surface inh – inhibitors of human cell surface prion protein PrPC, primary screen, cell-based, TR-FRET; Major prion protein (Homo sapiens), P04156; TR-FRET read-out; inhibition, % at 13.8 µM; hit rate 0.43% among 370,000; AID 720596, 2013; in the data active = inhibition above about 24%
Vc quorum ag – inducers of Vibrio cholerae quorum light production without autoinducers, primary screen, BH1578 luxS cqsA deficient, single point | V. cholerae BH1578 lux reporter, luminescence, 6 h | activation, % at 18.7 µM | hit rate 0.16% among 350,000; in the data active = activation mostly above about 9.7%, no sharp cut-off
Mtb FBA inh – Mtb FBA enzyme inhibitors, primary screen, biochemical, fluorescence, strain H37Rv. purified M. tuberculosis FBA, fluorescence read-out. inhibition, % at 1 µM. hit rate 2.3% among 360,000. AID 588726, 2011
Target sequence (P9WQA3 whole entry, looked up): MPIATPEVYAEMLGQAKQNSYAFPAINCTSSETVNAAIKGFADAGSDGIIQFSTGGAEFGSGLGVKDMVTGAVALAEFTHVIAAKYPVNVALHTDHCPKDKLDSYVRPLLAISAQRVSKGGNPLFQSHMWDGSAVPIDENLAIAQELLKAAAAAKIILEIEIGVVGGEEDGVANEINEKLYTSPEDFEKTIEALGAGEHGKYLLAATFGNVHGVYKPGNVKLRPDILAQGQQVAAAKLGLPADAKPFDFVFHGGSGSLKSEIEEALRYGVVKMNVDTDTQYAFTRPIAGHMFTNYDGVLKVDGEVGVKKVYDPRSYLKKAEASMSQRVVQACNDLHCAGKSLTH
Mtb FBA inh conf – M. tuberculosis aldolase blockers, biochemical, fluorescence, strain H37Rv, confirmation | shares compounds with Mtb FBA inh | purified M. tuberculosis FBA, fluorescence read-out | inhibition, % at 1 µM | hit rate 78% among 5,600 | AID 651616, 2012
GDH-TPI counter-2 – GDH-TPI coupling enzyme inhibitors, artefact control for M. tuberculosis FBA inhibitor project, biochemical, fluorescence, high throughput. inhibition, % at 1 µM. GDH-TPI coupled enzyme counterscreen. AID 652141, 2013. shares compounds with Mtb FBA inh. hit rate 81% among 5,600; in the data active = inhibition above about 10%
GDH-TPI dose – GDH-TPI coupling enzyme inhibitors, dose response, artefact control for M. tuberculosis FBA inhibitor project, biochemical, fluorescence, IC50. hit rate 79% among 170. IC50, µM. GDH-TPI coupled enzyme assay, artifact counterscreen. shares compounds with Mtb FBA inh; call rule not given here
Numbers stand for hits. Hits are enriched below; roughly 3.9% of the tested compounds scored in any of these assays. Rule as the data show it, unless noted: active = inhibition above about 27%; inactive = the rest.

Screening Fc1ccc2nc(Nc3nc4c(F)cccc4s3)sc2c1 returned 3CLpro inhibitor inactive, GDH-TPI counter-1 inactive, PrPC surface inh inactive, Vc quorum ag inactive, Mtb FBA inh 35, Mtb FBA inh conf inactive and GDH-TPI counter-2 inactive.
`COc1cc([C@@H]2Oc3cc(C4Oc5cc(O)cc(O)c5C(=O)[C@H]4O)ccc3O[C@H]2CO)ccc1O` (some centres undefined) gave GDH-TPI counter-1 inactive, Vc quorum ag inactive and Mtb FBA inh inactive.
`CC(C)C[C@@H]1NC(=O)[C@H](C(C)C)NC(=O)c2cc([N+](=O)[O-])cc(I)c2NCC[C@@H](C(N)=O)NC1=O` gave 3CLpro inhibitor inactive.
`CNc1cnn(-c2ccccc2)c(=O)c1Cl` gave 3CLpro inhibitor inactive, GDH-TPI counter-1 inactive, PrPC surface inh inactive, Vc quorum ag inactive and Mtb FBA inh inactive.
`Cc1cc(OC(C)C(=O)NCC2CCC(C(=O)O)CC2)c2c(C)cc(=O)oc2c1` (centres undefined) gave 3CLpro inhibitor inactive, GDH-TPI counter-1 inactive, PrPC surface inh inactive, Vc quorum ag inactive, Mtb FBA inh 86, Mtb FBA inh conf 195 and GDH-TPI counter-2 190.
`O=C(NC1=NCCS1)c1cc(-c2cccs2)nc2ccccc12` gave 3CLpro inhibitor inactive, GDH-TPI counter-1 inactive, PrPC surface inh inactive, Vc quorum ag inactive, Mtb FBA inh 44, Mtb FBA inh conf 87 and GDH-TPI counter-2 63.
`COc1cc2[nH]c(-c3ccc(C)cc3)cc(=O)c2cc1OC` gave 3CLpro inhibitor inactive, GDH-TPI counter-1 inactive, PrPC surface inh inactive, Vc quorum ag inactive, Mtb FBA inh 58, Mtb FBA inh conf active and GDH-TPI counter-2 active.
Screening CCOC(=O)C1CCCN(C(=O)c2cn(C)c3ccc(S(=O)(=O)N4CCCC4)cc3c2=O)C1 (centres undefined) returned 3CLpro inhibitor inactive, GDH-TPI counter-1 inactive, PrPC surface inh inactive, Vc quorum ag inactive and Mtb FBA inh inactive.
`CC(C)(C)c1ccc(-n2ncc3c2CCCC3NC(=O)c2ccncc2)cc1` (centres undefined) gave 3CLpro inhibitor inactive, GDH-TPI counter-1 inactive, PrPC surface inh inactive, Vc quorum ag inactive and Mtb FBA inh inactive.
`COc1ncccc1-c1nnn(-c2ccc(Cl)nc2)n1` gave 3CLpro inhibitor inactive, GDH-TPI counter-1 inactive, PrPC surface inh inactive, Vc quorum ag inactive, Mtb FBA inh 27, Mtb FBA inh conf active and GDH-TPI counter-2 active.
`O=C(Cc1ccccc1)Nc1cccc(C(=O)O)c1O` gave 3CLpro inhibitor inactive, GDH-TPI counter-1 inactive, PrPC surface inh inactive, Vc quorum ag inactive, Mtb FBA inh 76, Mtb FBA inh conf 82 and GDH-TPI counter-2 49.
`Cc1cc(=O)oc2cc(OCCc3ccccc3)ccc12` gave 3CLpro inhibitor inactive, GDH-TPI counter-1 inactive, PrPC surface inh inactive, Vc quorum ag inactive, Mtb FBA inh 68.4, Mtb FBA inh conf inactive, GDH-TPI counter-2 inactive and GDH-TPI dose 2.49.
Screening NC(=O)c1ccccc1NS(=O)(=O)Cc1ccccc1 returned 3CLpro inhibitor inactive, GDH-TPI counter-1 inactive, PrPC surface inh inactive, Vc quorum ag inactive, Mtb FBA inh 61.6, Mtb FBA inh conf 83.9 and GDH-TPI counter-2 66.3.
Screening CCOC(=O)c1cc(-c2cccc(C(F)(F)F)c2)nc2nc(SC)[nH]c(=O)c12 returned 3CLpro inhibitor inactive, GDH-TPI counter-1 inactive, PrPC surface inh inactive, Vc quorum ag inactive and Mtb FBA inh inactive.
CC(=O)Nc1sc(N/N=C/c2ccc(N(C)C)cc2)nc1-c1ccc(C)cc1 was read as 3CLpro inhibitor inactive, GDH-TPI counter-1 40, PrPC surface inh inactive, Vc quorum ag inactive, Mtb FBA inh 39, Mtb FBA inh conf 132 and GDH-TPI counter-2 102.
`CCOC(=O)c1c(-c2ccccc2)cn2c(C)cc(C)nc12` gave 3CLpro inhibitor inactive, GDH-TPI counter-1 inactive, PrPC surface inh inactive, Vc quorum ag inactive, Mtb FBA inh 29.7, Mtb FBA inh conf 89.6 and GDH-TPI counter-2 56.4.
`Cc1cc(OCC(=O)Nc2ccc(CN3CCOCC3)cc2)c2c(C)cc(=O)oc2c1` gave 3CLpro inhibitor inactive, GDH-TPI counter-1 inactive, PrPC surface inh inactive, Vc quorum ag inactive, Mtb FBA inh 77, Mtb FBA inh conf 52 and GDH-TPI counter-2 33.
Screening Cc1ccc(NC(=O)CSc2nnc(C3CC3)n2C)cc1S(=O)(=O)N1CCCCC1 returned GDH-TPI counter-1 inactive, PrPC surface inh inactive, Vc quorum ag inactive and Mtb FBA inh inactive.
Screening Cc1cc(C)c2nc(-c3ccccn3)cc(C(=O)NCc3cc(C)n(C)n3)c2c1 returned 3CLpro inhibitor inactive, GDH-TPI counter-1 inactive, PrPC surface inh inactive, Vc quorum ag inactive, Mtb FBA inh 75.5, Mtb FBA inh conf 67.6 and GDH-TPI counter-2 52.8.
Cc1ccc(-c2cc(C(=O)Nc3cccnc3)c3ccccc3n2)s1 was read as 3CLpro inhibitor inactive, GDH-TPI counter-1 inactive, PrPC surface inh inactive, Vc quorum ag inactive, Mtb FBA inh 42, Mtb FBA inh conf 59 and GDH-TPI counter-2 43.
Screening O=C1CC/C=C\C[C@@H](CC(=O)N(CCO)Cc2ccccc2)C(=O)N2CCC[C@H]2CO1 returned GDH-TPI counter-1 inactive, PrPC surface inh inactive, Vc quorum ag inactive and Mtb FBA inh inactive.
For CCC(C)Sc1cccc(-c2nc3cc(C)ccn3c2NCc2ccccc2)c1 (centres undefined) the results were GDH-TPI counter-1 inactive, PrPC surface inh inactive, Vc quorum ag inactive, Mtb FBA inh 32.9, Mtb FBA inh conf 48.7 and GDH-TPI counter-2 36.5.
O=C(Nc1cccc2ccccc12)N1CCN(Cc2ccccc2)CC1 was read as 3CLpro inhibitor inactive, GDH-TPI counter-1 inactive, PrPC surface inh inactive, Vc quorum ag inactive, Mtb FBA inh 33, Mtb FBA inh conf 96 and GDH-TPI counter-2 74.
`CC(C)C(=O)Nc1ccc(NC(=O)c2cccc3c(Br)cccc23)cc1` gave 3CLpro inhibitor inactive, GDH-TPI counter-1 inactive, PrPC surface inh inactive, Vc quorum ag inactive and Mtb FBA inh inactive.
O=C(CCCN1C(=O)c2cccc3cccc(c23)C1=O)NCc1cccnc1 was read as 3CLpro inhibitor inactive, GDH-TPI counter-1 inactive, PrPC surface inh inactive, Vc quorum ag inactive, Mtb FBA inh 35, Mtb FBA inh conf active and GDH-TPI counter-2 active.
`COc1ccc(-c2csc(Nc3ccc(Oc4ccccc4)cc3)n2)cc1` gave PrPC surface inh inactive and Mtb FBA inh inactive.
For C[N+](C)(C)CCN1C(=O)c2ccccc2C1=O the results were PrPC surface inh inactive.
Screening O=C(OCc1nnc(-c2ccc(Cl)cc2)o1)c1ccc(O)cc1 returned 3CLpro inhibitor inactive, GDH-TPI counter-1 inactive, PrPC surface inh inactive, Vc quorum ag inactive and Mtb FBA inh inactive.

High-throughput results deposited in PubChem BioAssay by several laboratories.
